Experimental data as given in PubChem BioAssay (NCATS).
Records with an inconclusive call do not appear. Unmarked numbers belong to inactive results. Calls come from the whole dose curve; as a rule, active = well fitted curve in the direction sought with a large enough effect; inconclusive = small, poorly fitted or top-dose-only effect, or another doubt; inactive = no such curve, though single readings can be large or run the other way.

Target: Metallo-beta-lactamase type 2 (Klebsiella pneumoniae) (UniProt C7C422)
Experiment: qHTS to identify inhibitors of the New Delhi Metallo-beta-lactamase (NDM): assay validation screen against the NCATS LOPAC Collection (AID 1794843)
Details: NDM-1 enzyme, nitrocefin hydrolysis, absorbance 485 nm; series mostly up to 38.4 µM; activity change, negative = inhibition: at the top concentration
Summary of the method: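 Absorbance at 485 nm from nitrocefin turnover (50 uM solution added), read at plateau, gives the read-out. Compounds in DMSO were incubated first with 2 nM final NDM-1 in pH 7.0 HEPES buffer containing 1 uM ZnSO4 and 0.01% Tween20.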
% is set by controls: 0 for no effect and ±100 for the full control effect.

Metallo-beta-lactamase type 2 (Klebsiella pneumoniae), sequence (C7C422 whole entry, looked up): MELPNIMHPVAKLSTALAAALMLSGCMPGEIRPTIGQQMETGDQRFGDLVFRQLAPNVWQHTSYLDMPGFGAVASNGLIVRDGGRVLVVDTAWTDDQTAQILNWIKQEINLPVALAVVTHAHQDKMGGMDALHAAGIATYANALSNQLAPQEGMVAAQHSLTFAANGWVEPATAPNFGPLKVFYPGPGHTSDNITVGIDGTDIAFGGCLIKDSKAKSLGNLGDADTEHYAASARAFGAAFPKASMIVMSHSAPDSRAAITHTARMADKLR

| SMILES | activity change, negative = inhibition [%] |
| --- | --- |
| COc1ccc(CCn2nnnc2C2(c3ccc(C)cc3)CC2)cc1 | 3.87 |
| CCN(CC)CCOC(=O)c1cc(Cl)c(N)cc1OC | -3.44 |
| COc1ccc2c(c1)c(CC(=O)O)c(C)n2C(=O)c1ccccc1 | -0.15 |
| [Li+] | -0.454 |
| CN1CC(O)C(O)C(O)C1CO (stereo unspecified) | -1.96 |
| c1ccc2nc(C3=NCCN3)ccc2c1 | 2.69 |
| N#CC(C#N)=C(N)/C(C#N)=C/c1ccc(O)cc1 | 8.75 |
| COc1ccc2c(c1)CCC1C2CC[C@@]2(C)C1CC[C@@H]2NCCCCCCN1C(=O)C=CC1=O (stereo partly specified) | -3.75 |
| CC(N)=O | 1.98 |
| Cc1nc(N=Nc2cc(S(=O)(=O)O)c3cc([N+](=O)[O-])cc(S(=O)(=O)O)c3c2)c(COP(=O)(O)O)c(C=O)c1O | -10.3 |
| N=C(N)c1ccc(N)cc1 | -8.74 |
| Cc1nc2n(c(=O)c1CCN1CCC(c3noc4cc(F)ccc34)CC1)CCCC2O (stereo unspecified) | -8.51 |
| CCCCCCCCCC(=O)NC(CN1CCOCC1)[C@H](O)c1ccccc1 (stereo partly specified) | -2.42 |
| C#CCn1c(=O)c2c(ncn2C)n(C)c1=O | 4.72 |
| CN1CCC2(CCN3CCc4c(oc5ccccc45)C3C2)N(C)C1=O (stereo unspecified) | 4.6 |
| Nc1ccc(-c2ccc3ccccc3n2)cc1 | -5.75 |
| O=c1[nH]c2cc(Cl)ccc2c(O)c1-c1ccc(Oc2ccccc2)cc1 | -6.11 |
| N[C@H](C(=O)O)c1cc(O)cc(O)c1 | 3.27 |

| SMILES | activity change, negative = inhibition [%] |
| --- | --- |
| Cc1nc2c(OCc3ccccc3)cccn2c1CC#N | 8.12 |
| COc1ccc(-c2cc3ncc(C)n3c(Nc3ncccc3C(N)=O)n2)cc1OC | -3.67 |
| NC(=O)CNCCC(c1ccccc1)c1ccccc1 | 4.92 |
| NC1C=CC=C(C(=O)O)C1 (stereo unspecified) | -0.0604 |
| Cc1cccc(C2CN(C)CCc3c2cc(O)c(O)c3Cl)c1 (stereo unspecified) | -10.2 |
| CN(C)CCCc1cc(C(=O)Nc2ccc(-c3ccncc3)cc2)ccc1O | 40.3 |
| c1ccc2c(c1)CC(N1CCN(c3cccc4c3OCCO4)CC1)C2 | 0.372 |
| O=[N+]([O-])c1cccc2cn[nH]c12 | 2.37 |
| O=C(O)CCC/C=C\C[C@@H]1[C@@H](/C=C/[C@H](O)C2Cc3ccccc3C2)[C@@H](F)C[C@@H]1O | -1.15 |
| Nc1ncnc2c1ncn2C1CCCO1 (stereo unspecified) | -0.76 |
| NC1(C(=O)O)CCCCC1 | -17.4 |
| O=C1Nc2ccc(I)cc2/C1=C/c1cc(Br)c(O)c(Br)c1 | 23.6 |
| OC[C@H]1O[C@H](n2cnc3c(N[C@H]4CCC[C@@H]4O)ncnc32)[C@H](O)[C@@H]1O | 5.44 |
| CCCCCCC/C=C\CCCCCCCCC(=O)O | 1.24 |
| O=c1oc(Cl)c(Cl)c2ccccc12 | -21.1 |
| CCN(c1nc(N)c(C(=O)N=C(N)N)nc1Cl)C(C)C | -0.996 |
| CC(C)Cn1c(=O)n(C)c(=O)c2[nH]cnc21 | -10.3 |
| N=C(N)c1ccccc1 | 3.81 |
